The values below come from the OligoGym collection.
Further: reference of the scale not given here.

One assay addresses RASGRP2. The experiment in a line: pooled miR-30 sensor sort-seq; sequence = guide strand. The conditions noted are these: shRNA.
The sequence TTGGTAGATGTGGAGCAGCTTG yielded a sensor-assay potency score (higher = more potent) of -1.27.

TCAAACAACAGGGACATCTTGC returned a sensor-assay potency score (higher = more potent) of -0.201.

In the case of TAGCAGAGCCTTCAGCTCCTTG, the sensor-assay potency score (higher = more potent) was -0.951.

TTTGCTGAGGATCATGAGCTGC came in with a sensor-assay potency score (higher = more potent) of -0.888.

In the next assay the target is RASIP1. The description is as above. To be noted: shRNA.
Take TTAGGCTGCTCCATGAAGCCTT: the sensor-assay potency score (higher = more potent) is -0.552.

In turn, TTGACCTCGTTCCATCAGCGAG had a sensor-assay potency score (higher = more potent) of -1.71.

Consider TTGGAGAAGAAGAACAAGTAGC, for which the sensor-assay potency score (higher = more potent) is -0.187.

Sequence TGGAGCAGCAGGAAGTAGGGGC returned a sensor-assay potency score (higher = more potent) of 0.0878.

With AAGAAGACTTGACAGAGGCTGC, the sensor-assay potency score (higher = more potent) was 0.0487.

TAGGTCTCAATCCTGGAGGCAT came in with a sensor-assay potency score (higher = more potent) of -0.489.

For TTCCAAGTCATTGCAGAGCTGT, the sensor-assay potency score (higher = more potent) is -0.369.

TTGGTCAGCCTCCTTCTCCATT yielded a sensor-assay potency score (higher = more potent) of -1.48.

On to TGAATAGAGAGTCTTGGTGAGG, for which the sensor-assay potency score (higher = more potent) was -1.22.

Turning to TTTTCTGAGCGCTCCTTGCCTC, the sensor-assay potency score (higher = more potent) is -0.853.

TCAACTGATCGAAGTCCCCGGG returned a sensor-assay potency score (higher = more potent) of 0.0667.

Turning to TTGAATAGAGAGTCTTGGTGAG, the sensor-assay potency score (higher = more potent) amounted to 0.37.

Another assay deals with RASL10B. The assay is described as above. The conditions noted are these: shRNA.
With TAGGTTGTTGTGTCTCTGGGGG, the sensor-assay potency score (higher = more potent) was 0.276.

In turn, TCGTAGACCAGGATGTAGGCGT gave a sensor-assay potency score (higher = more potent) of 0.139.

In turn, TTGACGTACTCAAAGCTGTCAA displayed a sensor-assay potency score (higher = more potent) of 0.000852.

As to TCCACGTAGCCGCACTTCCAGG, the sensor-assay potency score (higher = more potent) was -2.

TCGTTGTACAAGAACTGGCGCA: the sensor-assay potency score (higher = more potent) was -0.634.

As to TTAATCAGGATAGTCTGAGATC, the sensor-assay potency score (higher = more potent) was -1.01.

The sequence ATGTAGGCGTGGACACTCCGGA came in with a sensor-assay potency score (higher = more potent) of -0.908.

TTCTAAATCGGTACAAAACTGA: the sensor-assay potency score (higher = more potent) was -0.599.

For the sequence AACTCGTTGTACAAGAACTGGC, the sensor-assay potency score (higher = more potent) was 0.0656.

In turn, TACAAAACTGACAGTGATCAGC showed a sensor-assay potency score (higher = more potent) of -0.715.

For TAGACCAGGATGTAGGCGTGGA, the sensor-assay potency score (higher = more potent) is -0.176.

On to TAGCCGCACTTCCAGGTCTTGC, for which the sensor-assay potency score (higher = more potent) is -1.97.

A further assay deals with RASSF2. The assay is described as above. To be noted: shRNA.
Sequence TATCTTGTCCACATGGGACTAG displayed a sensor-assay potency score (higher = more potent) of 0.13.

In turn, TTTGTGTCTAAATGTTTCCATG had a sensor-assay potency score (higher = more potent) of -1.27.

TAACTAAAATCAAAAGTCCTTG gave a sensor-assay potency score (higher = more potent) of -0.812.

Sequence TTCTCCATTAGGAACACTTTGG registered a sensor-assay potency score (higher = more potent) of -1.02.

TTCCCGATCTTCTTCCTCCTGG yielded a sensor-assay potency score (higher = more potent) of 0.559.

In the case of TTCGTTGTCATCCTGCATCTGC, the sensor-assay potency score (higher = more potent) worked out at 0.418.

In turn, TACATGTGAAAGTATCAGGTAG had a sensor-assay potency score (higher = more potent) of -0.041.

Take TATGGTTGTAGAAATGGCCGTT: the sensor-assay potency score (higher = more potent) was 1.03.

With TATTTATCTTGTCCACATGGGA, the sensor-assay potency score (higher = more potent) was -0.838.

With TCTGCTGACTTCTACATCCAGC, the sensor-assay potency score (higher = more potent) is -0.516.

As for TTTAAGTACCGGCATCTCGAAC, the sensor-assay potency score (higher = more potent) was -0.976.

For the sequence TTCTGTTTCTCACCACTCGTAT, the sensor-assay potency score (higher = more potent) was -0.432.
